The first experiment has as its target MRPL14. Put plainly: pooled miR-30 sensor sort-seq; sequence = guide strand. Particulars: shRNA.
Sequence TTCTTATAGACATGGATGCAGC came in with a sensor-assay potency score (higher = more potent) of -1.01. The same measure, in the same setting: next, TCATCTTCTGAATCGCACTCAG: -0.0883; TGTTGGAGTCGAATCTGGGGGT: -0.258. Consider TTGATGGCCAGTAGTATCTGGT, for which the sensor-assay potency score (higher = more potent) was -0.918. On the same count and under the same terms, the value for TTGTCCACCACTCGTACCCGCG was -1.02. Still for that read-out and setting: next, ATTCTTCTTATAGACATGGATG: -1.46.

In another experiment the target is MRPL21. Described as above. Particulars: shRNA.
As for TTTAGGAACATATCCTGGTAGA, the sensor-assay potency score (higher = more potent) was -0.392. As for TATCCGGAGGACAGTCTGCGGG, the sensor-assay potency score (higher = more potent) is -1.15.

Turning to TATCCTGGTAGATATGAAGTGC, the sensor-assay potency score (higher = more potent) is -0.473. With TTGAAGTTTTTCCTTTTCCTGA, the sensor-assay potency score (higher = more potent) is -0.489. The sequence TTCTTCTTGAAGTTTTTCCTTT came in with a sensor-assay potency score (higher = more potent) of -0.465. As for TTATCCGGAGGACAGTCTGCGG, the sensor-assay potency score (higher = more potent) was -1.53.

The sequence AATTGAACCTTCGAGAAGCAGA had a sensor-assay potency score (higher = more potent) of -0.954. In turn, TTCTACTCGAACAAGATCCTTT came in with a sensor-assay potency score (higher = more potent) of 0.318. TTTTAGGAACATATCCTGGTAG came in with a sensor-assay potency score (higher = more potent) of 0.0621. Same read-out and setting: next, TCGAACAAGATCCTTTCCGAGG: -1.49; TCTGTGAATTGAACCTTCGAGA: -0.658.

In the case of TTCATTTCCAATTAAGATCAGG, the sensor-assay potency score (higher = more potent) is -0.523.

The target in the next experiment is MRPL30. Described as above. The conditions noted are these: shRNA.
In turn, TTAAATAAAAACAATTTGCATT had a sensor-assay potency score (higher = more potent) of -0.896. On the same count and under the same terms, next, TTTGTCACAGTCTGTAGTCTGC: -0.242.

Consider TTTGTGACGAATCCAATCTGTA, for which the sensor-assay potency score (higher = more potent) was -0.546. On to ATTCTTGTGAACTTGAGGGGTA, for which the sensor-assay potency score (higher = more potent) was -0.0278.

In turn, TATTCTGGTAACAATATGCAGT showed a sensor-assay potency score (higher = more potent) of -0.632. Same read-out and setting: next, TTTTTCTAATCCAAGCATCTTT: -0.539. The same measure, in the same setting: next, TTCAATTTTGCATTCACTGAAG: -0.704; TCACAGTCTGTAGTCTGCCTGG: -0.534. Still for that read-out and setting: the value for TATTCTTGTGAACTTGAGGGGT was 0.0626. TAGACATGTTCTCCTCTGCTGG returned a sensor-assay potency score (higher = more potent) of -0.684.

For the next experiment, the target named is MRPS18C. Described as above. Particulars: shRNA.
Sequence TTTCTTTCTGTTTCTTCCCACA displayed a sensor-assay potency score (higher = more potent) of -1.1. The sequence TACCAAGTGTGTCAACTTCTTC displayed a sensor-assay potency score (higher = more potent) of -0.886. Still for that read-out and setting: the value for TTGTGAACAACCTCTTCTCCAA was -0.0976.

With TTTCTTCCCACAAAGACCTGTA, the sensor-assay potency score (higher = more potent) was 0.204. Sequence ATTTCTTTCTGTTTCTTCCCAC returned a sensor-assay potency score (higher = more potent) of 0.584. On the same count and under the same terms, the value for TAGGGTCCTTGAGATATGCAGG was -0.899; that for ATACCTGTTGTGAACAACCTCT was -0.0858; that for TTGAGCTCTCTTAATTGCTTTT was -1.05. With TGTGATTTCTTTCTGTTTCTTC, the sensor-assay potency score (higher = more potent) amounted to 0.701. Still for that read-out and setting: next, TACCTGTTGTGAACAACCTCTT: 0.47. Regarding TTTGAGCTCTCTTAATTGCTTT, the sensor-assay potency score (higher = more potent) is -0.321. On the same count and under the same terms, the value for TGCTTTTGTGATTTCTTTCTGT was 0.125.

For the origin of these results see the OligoGym collection.
Note: reference of the scale not given here.
